A selection: hits, their analogues and other compounds. The true share with any hit is near 1.1%.
CIT2 TOR yeast – modulators of CIT2-GFP expression in yeast, primary screen, S. cerevisiae, GFP fusion, multiplex flow cytometry, MLPCN library | S. cerevisiae CIT2-GFP strain, 3 h; 100 means same as DMSO wells | GFP response vs DMSO, % at 10 µM | 0.065% of 320,000 active | AID 2029, 2009;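 active means GFP response relative to DMSO above a set limit, near the screen mean plus 3 SD, cut at about 150% in these data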;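 further: ratio of well median GFP fluorescence to mean of DMSO wells on the plate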
VLA-4 inh – inhibition in human VLA-4 binding assay, primary screen, VLA-4 allosteric modulator project, MLPCN library, flow cytometry, VLA-4 expressing cells. 0.2% of 330,000 active. inhibition, % (about 7 µM as worked out from the volumes in the protocol). ligand binding flow cytometry. Integrin alpha-4 (Homo sapiens), P13612. AID 2557, 2010; in the data active means inhibition above about 50%
LAP4-GFP MLPCN – modulators of LAP4-GFP expression in yeast, primary screen, S. cerevisiae, multiplex flow cytometry, MLPCN library; GFP response vs DMSO, % at 10 µM; AID 2023, 2009; 0.34% of 320,000 active; 3 h; median GFP as percent of DMSO wells;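 active means GFP response vs DMSO above a set limit, about the screen mean plus 3 SD, cut at about 150% in these data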
RPL19A-GFP yeast – RPL19A-GFP expression modulators in yeast, primary screen, cell-based, S. cerevisiae, multiplex flow cytometry, MLPCN; S. cerevisiae RPL19A-GFP strain, 3 h; stronger effect = lower value; percent response vs DMSO, % at 10 µM; 0.3% of 330,000 active; AID 2025, 2009;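 active means percent response vs DMSO below 50%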;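 further: median channel GFP fluorescence of the barcoded RPL19A-GFP strain; ratio of sample median GFP to plate DMSO average so 100% = DMSO; lower means less RPL19A-GFP as with rapamycin TOR inhibition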
MEP2-GFP yeast – modulators of MEP2-GFP levels in yeast, primary screen, S. cerevisiae, multiplex flow cytometry, MLPCN library; S. cerevisiae MEP2-GFP strain, 3 h; 100% = DMSO control level; GFP response vs DMSO, % at 10 µM; 0.51% of 330,000 active; AID 2016, 2009;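 active means GFP response versus DMSO above a set limit, roughly screen mean plus 3 SD, cut at about 180% in these data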;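 further: median GFP fluorescence of the barcode-gated MEP2-GFP cells per well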
AGP1 TOR yeast – modulators of AGP1-GFP expression in yeast TOR pathway, primary screen, cell-based, multiplex flow cytometry, S. cerevisiae, MLPCN library. AID 2066, 2009. GFP response vs DMSO, % at 10 µM. 3 h; GFP as percent of DMSO wells. 0.02% of 320,000 active;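 active means GFP response relative to DMSO above a set limit, near screen average plus 3 SD, cut at about 150% in these data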;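 further: median GFP channel fluorescence of the gated AGP1 strain per well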
VLA-4 allo CP – retest of VLA-4 allosteric modulators, confirmation, cell-based, cherry-picked plates, U937, HUTS-21 LIBS antibody. shares compounds with VLA-4 inh. U937 cells, HUTS-21 LIBS mAb binding, flow cytometry; LDV ligand present at threefold Kd. inhibition, % at 6.7 µM. 2% of 1,300 active. AID 2813, 2010; in the data active means inhibition above about 40%;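 further: 0% = ligand without compound and 100% = no ligand background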
* = called active by the depositor; · = no result shown.

SMILES	CIT2 TOR yeast	VLA-4 inh	LAP4-GFP MLPCN	RPL19A-GFP yeast	MEP2-GFP yeast	AGP1 TOR yeast	VLA-4 allo CP
CCCCCCCSc1cc(OC)c(CCNC)cc1OC	93	61*	100	105	97	101	0
Cc1ccc(S(=O)(=O)N[C@@H](CCCCN)C(=O)CCl)cc1	92	53*	104	97	99	93	-7
COc1ccc([N+](=O)[O-])cc1N=Cc1c(O)n(CCc2ccccc2)c(=O)n(C(C)C)c1=O	100	-2	100	111	104	103	·
Cc1cc(OC(=O)N(C)C)nc(SCc2c(Cl)cccc2Cl)n1	92	3	114	97	97	93	·
Cc1ccc(C)c(NC(=O)CCNC(=O)N2C[C@H]3C[C@@H](C2)c2cccc(=O)n2C3)c1	112	8	112	106	110	109	·
CC(C)Sc1nnc(OC(=O)N(C)C)n1-c1ccccc1	91	22	108	95	98	103	·
COc1ccc(C(=O)OC2C[C@H]3CC[C@@H](C2)N3O)cc1OC (some centres undefined)	103	-18	98	100	94	105	1
C=C1[C@H]2CC[C@H]3[C@]4(C)C[C@H](O[C@H]5O[C@H](CO)[C@@H](OS(=O)(=O)O)[C@H](OS(=O)(=O)O)[C@H]5OC(=O)CC(C)C)C[C@@H](C(=O)O)[C@H]4CC[C@]3(C2)[C@H]1O	87	57*	113	114	105	93	3
COc1cccc(O)c1CN1CCCC(C(=O)c2ccccc2SC)C1 (centres undefined)	114	51*	121	115	108	116	-4
Cc1cc(Cl)ccc1OCC(=O)O	88	56*	105	99	95	99	-3
Cc1cc(C(=O)N2CCC3(CC2)OCCO3)no1	97	-15	96	106	110	100	·
COC(=O)C1=C(c2ccc(OC(F)(F)F)cc2)C[C@@H]2CC[C@H]1N2C(=O)NCc1cccc2ccccc12	112	-2	106	105	101	102	·
CCC(=NC1CC1)c1c(O)n(-c2ccc(OC)cc2)c(=O)[nH]c1=O	107	1	103	105	107	105	·

Bioassay records from PubChem BioAssay.
